FBW7 act: activators of human E3 ligase FBW7; Q969H0; AlphaScreen FBW7–phospho-cyclin E peptide binding, activator screen; normalized activity (activation), % at 26.1 µM; 650,000 tested, 0.13% active; AID 1259310; in the data active means normalized activity above about 1.9%;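 further: purified mutant Fbw7 with reduced substrate affinity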
GPR151 ag: activators of human GPR151 | Q8TDV0 | PathHunter beta-arrestin GPR151 cells, luminescence | activation, % at 11.2 µM | 650,000 tested, 1% active | AID 1508602; in the data active means activation above about 4.9%
TEAD-YAP block: TEAD-YAP interaction inhibition. HEK-TIYL cells, TEAD-Gal4/YAP UAS-luciferase luminescence. inhibition, % at 9.12 µM. 640,000 tested, 1.4% active. AID 1259422; in the data active means inhibition above about 32%
MITF primary: blocks human microphthalmia-associated transcription factor; AlphaScreen MITF homodimerization, bead proximity signal; inhibition, % at 2.6 µM; 650,000 tested, 0.91% active; AID 1259374; in the data active means inhibition above about 50%
GPR151 confirm: human GPR151 activation, confirmation screen | GPR151 PathHunter beta-arrestin cells, luminescence, 90 min; % of EA-reagent control over plate median | activation, % at 11.2 µM | 6,700 tested, under 10 active | shares compounds with GPR151 ag | AID 1508609;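 active means mean percent activation across replicates above the confirmation screen cutoff of 4.91%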
GPR119 ag: activates human GPR119 in a GPR151 counter-screen | shares compounds with GPR151 ag | GPR119 PathHunter beta-arrestin cells, luminescence, 90 min; 0 = compound-well median, 100 = enzyme-acceptor control | activation, % at 11.2 µM | 6,700 tested, 0.3% active;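 active means mean percent activation in the counterscreen above 29.09%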;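 further: counterscreen on off-target GPR119 to flag nonselective hits from the GPR151 activator screen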
Target sequence (Q8TDV5 whole entry, looked up): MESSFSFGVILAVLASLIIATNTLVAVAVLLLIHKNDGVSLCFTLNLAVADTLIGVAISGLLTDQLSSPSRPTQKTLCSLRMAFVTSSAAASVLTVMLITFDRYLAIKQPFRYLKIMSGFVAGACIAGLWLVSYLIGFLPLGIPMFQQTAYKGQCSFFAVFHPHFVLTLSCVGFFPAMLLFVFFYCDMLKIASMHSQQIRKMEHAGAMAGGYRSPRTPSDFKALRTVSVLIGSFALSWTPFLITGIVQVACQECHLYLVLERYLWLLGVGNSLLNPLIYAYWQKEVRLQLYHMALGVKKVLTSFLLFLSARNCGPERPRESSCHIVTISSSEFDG
Of the large screens only hits and unclear results are named; the others gave an inactive call (follow-up assays come after a bar, where shown). An excerpt weighted towards active compounds, which were near 3.5% of everything screened.

CC(C)(C)C#C/C=N/n1nnc(-c2ccccc2)n1	GPR151 ag 5.8 | GPR151 confirm inactive | GPR119 ag inactive
CCC(C)C(=O)C(=O)N1CCCC(c2nc(C)ncc2-c2cccc(C)c2)C1 (stereo not given)	none
Cc1cccnc1NC(=O)c1c(F)cccc1F	none
Cc1ccc(CN2CCN(C/C(Cl)=C/c3ccccc3)CC2CCO)o1 (stereo not given)	GPR151 ag 5.4 | GPR151 confirm inactive | GPR119 ag inactive
Nc1ccc(-c2ccc(N)cc2C(F)(F)F)c(C(F)(F)F)c1	GPR151 ag 5.6 | GPR151 confirm inactive | GPR119 ag inactive
CNC(=O)c1ccc(OC)c(S(=O)(=O)N2CCC(C)CC2)c1	GPR151 ag 5.4 | GPR151 confirm inactive | GPR119 ag inactive
Nc1nc(SCC(=O)N2CC(=O)Nc3ccccc32)n[nH]1	none
O=C1/C(=C\c2ccc(-c3ccc(Cl)cc3)o2)Sc2ccccc21	GPR151 ag 8.4 | GPR151 confirm inactive | GPR119 ag inactive
O=C(CCCc1ccccc1)NCCOc1ccccc1	GPR151 ag 5.2 | GPR151 confirm inactive | GPR119 ag inactive
O=C1OC(c2ccc([N+](=O)[O-])cc2)=N/C1=C\c1ccccc1	none
Cc1noc(C)c1Cn1c(=O)c2c(ncn2Cc2ccccc2)n(Cc2ccccc2)c1=O	none
O=C1NC(=S)/C(=C\c2ccccc2F)S1	GPR151 ag 7.2 | GPR151 confirm inactive | GPR119 ag inactive
CCC(C)(C)C1CCc2c(sc(NC(=O)c3ccccc3OC)c2C(N)=O)C1 (stereo not given)	GPR151 ag 8.1 | GPR151 confirm inactive | GPR119 ag inactive
C=CCn1c(COc2ccc(OC)cc2)nc2ccccc21	none
CSc1nc2ccc(NC(=O)Cn3cnc4ccccc4c3=O)cc2s1	GPR151 ag 5.9 | GPR151 confirm inactive | GPR119 ag inactive
Cc1sc(NC(=O)CN(Cc2ccc(F)cc2)C(=O)C2CCC2)c(C(N)=O)c1C	none
Cc1nc(NCc2cccc(C(F)(F)F)c2)c(C#N)c(C)c1[N+](=O)[O-]	none
Cc1cnc(Nc2ccccn2)nc1Nc1ccc(N2CCOCC2)cc1	none
COC(=O)c1cc2c(N3CCC(Cc4ccccc4)CC3)ncnc2s1	GPR151 ag 5.5 | GPR151 confirm inactive | GPR119 ag inactive
CCC(C)C(NC(=O)c1ccccc1NC(=O)c1ccccc1)C(=O)N1CCOCC1 (stereo not given)	GPR151 ag 9.8 | GPR151 confirm inactive | GPR119 ag inactive
CC1CCCCN1Cc1c(C#N)c2ccccc2n1C (stereo not given)	none
O=C(NC1CCCCC1)c1ccc2nc(-c3ccc(F)cc3)c(-c3ccc(F)cc3)nc2c1	none
Cc1ccc(NC(=O)C2CCCN(S(=O)(=O)c3c(C)[nH]c(=O)[nH]c3=O)C2)cc1 (stereo not given)	none
Cc1cc([N+](=O)[O-])ccc1N1C(=O)C2CC=C(Cl)CC2C1=O (stereo not given)	GPR151 ag 5.6 | GPR151 confirm inactive | GPR119 ag inactive
CCOC(=O)c1ccc(NC(=O)C(C)N(c2ccc(C)c(C)c2)S(C)(=O)=O)cc1 (stereo not given)	GPR151 ag 5.1 | GPR151 confirm inactive | GPR119 ag inactive
O=C1CCCN1CCCNc1nc(-c2csc3ccccc23)nc2c1ncn2-c1ccsc1	none
CC(C)NC(=O)C(=O)NNC(=O)c1ccc(C(C)(C)C)cc1	GPR151 ag 5.7 | GPR151 confirm inactive | GPR119 ag inactive
Oc1cccc2ccc(Nc3ccccn3)nc12	GPR151 ag 5.1, TEAD-YAP block 85.9, MITF primary 108.1 | GPR151 confirm inactive | GPR119 ag inactive
O=C(c1ccc(-n2nnc3ccccc3c2=O)cc1)N1CCc2ccccc2C1	GPR151 ag 6.0 | GPR151 confirm inactive | GPR119 ag inactive
NC(=O)C1(N2CCCCC2)CCN(CC(=O)Nc2ccc(F)c(Cl)c2)CC1	none
COCCN1C(=O)C(=O)/C(=C(\O)c2ccccc2)C1c1ccc(C(C)C)cc1 (stereo not given)	none
Cc1cc(C)nc(SCC(=O)Nc2ncc3c(n2)CC(C)(C)CC3=O)n1	GPR151 ag 5.6 | GPR151 confirm inactive | GPR119 ag inactive
CCOc1ccc(N2C(=O)CC(Sc3nc(C)c(CC)c(C)c3C#N)C2=O)cc1 (stereo not given)	none
